Our source for the inhibition values is PubChem BioAssay AID651674 (The Scripps Research Institute Molecular Screening Center, 2012).

Screen size: about 2,200 compounds; about 1,700 (77%) were called active.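 The calls were made as follows: active = mean inhibition across replicate wells exceeding the computed hit threshold (cut at about 13% in these data); inactive = the rest.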 The set was probably picked from earlier hits. Not all results are given here.

The target in the assay is Hepatocyte nuclear factor 4-alpha (Homo sapiens) (UniProt P41235). In words: blockers of HNF4 self-association – biochemical, split-luciferase complementation, luminescence, counter-screen for ABHD5-PLIN5 interaction inhibitor project (AID 651674).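 Also: light from luciferase halves that rejoin when HNF4 fusion proteins dimerize; 0% = DMSO only wells and the 100% control is not given.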 The following applies: HNF4 dimerization, at 4 µM, active compounds read high.
Chain of Hepatocyte nuclear factor 4-alpha (Homo sapiens) (P41235 whole entry, looked up, the tested form may be a part): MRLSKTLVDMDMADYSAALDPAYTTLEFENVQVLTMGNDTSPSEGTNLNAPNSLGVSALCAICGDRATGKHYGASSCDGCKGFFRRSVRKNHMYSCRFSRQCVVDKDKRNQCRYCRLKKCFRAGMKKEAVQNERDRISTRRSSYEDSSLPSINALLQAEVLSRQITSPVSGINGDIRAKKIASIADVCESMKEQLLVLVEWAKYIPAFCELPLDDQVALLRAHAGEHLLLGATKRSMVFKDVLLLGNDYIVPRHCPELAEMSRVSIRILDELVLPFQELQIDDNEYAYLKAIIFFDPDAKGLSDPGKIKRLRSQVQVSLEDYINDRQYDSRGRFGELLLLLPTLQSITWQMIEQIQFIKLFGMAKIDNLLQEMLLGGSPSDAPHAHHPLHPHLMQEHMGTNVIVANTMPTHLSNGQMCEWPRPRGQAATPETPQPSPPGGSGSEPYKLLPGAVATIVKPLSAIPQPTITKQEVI
What is called inhibition is the drop in the measured response relative to a control, in per cent. On to `COc1ccc(CN2C(=O)NC(=O)/C(=C\c3ccc(OC)c(OC)c3OC)C2=O)cc1`, for which the inhibition is 31.3% (active).

In the case of `CCc1nnc(NS(=O)(=O)c2ccc(N=Cc3c(O)n(-c4ccccc4)c(=O)[nH]c3=O)cc2)s1`, the inhibition is 33.6% (active).

On to `Cc1cccc(N2C(=O)NC(=O)/C(=C\c3cnn(-c4ccccc4)c3)C2=O)c1`, for which the inhibition was 68.7% (active).

Regarding `CN(C)CC1Oc2ccccc2OC1(O)c1ccccc1` (stereo not given), the inhibition was 104% (active).

For `CCOC(=O)[C@]12Cc3ccccc3[C@H]1N(C1CCCCC1)C(=O)c1cc(OC)ccc12`, the inhibition is 27.9% (active).
